Screening results as filed in PubChem.
HSF-1 act: increases HSF-1 driven luciferase reporter signal. NIH3T3-HGL HSF-1 luciferase reporter, MG132, 8 h; 100% = twice DMSO control signal. activation, % at 9 µM. 1.7% of 300,000 active;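 active = mean replicate activation of at least 50% with a set share of replicates each reaching 50%; inconclusive = only one of those two conditions met; inactive = mean below 50% and too few replicates reaching it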;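 note: 0% = median of the neutral control wells and 100% = twice that signal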
esBAF inh: inhibitors of esBAF chromatin remodeling in mouse ES cells | 2% of 350,000 active | AID 602393 | Bmi1-luciferase knock-in reporter, 24 h; 100% = twice the neutral-well signal | reporter increase, % at 12.5 µM; in the data active = activation above about 40%; inconclusive = no clear call, values can overlap the other calls;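 note: 0% = median of the plate's neutral control wells and 100% = double that signal; a rise in the Bmi1 reporter signal indicates esBAF inhibition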
Wnt act: Wnt/beta-catenin pathway activation; Wnt/beta-catenin reporter cell assay, activator, plate reader; activation, % at 9.35 µM; 1.2% of 300,000 active; AID 743398; in the data active = activation above about 30%, passing the limit was not always enough; inconclusive = no clear call, values can overlap the other calls;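 note: 0% = neutral control wells and 100% = positive control wells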
HSF1 inhib: HSF1 inhibition. AID 2098. activity change, negative = inhibition, % at 7.5 µM (by protocol). NIH3T3-HGL HSE-luciferase, MG132-induced, luminescence 8 h; active compounds read low. 0.77% of 300,000 active;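 active = more than half of replicate wells show activity change below -50%, luminescence cut by over half; inconclusive = some wells, but at most half, below -50%; inactive = no replicate well below -50%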;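 note: luciferase reports HSF-1 transcriptional activity via heat shock element; 0% = median of DMSO wells and -100% = zero luminescence signal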
SMARCA2 activ: SMARCA2 function activation, primary screen. MG213 cells, MMTV-luciferase reporter, dexamethasone, overnight. activation, % at 9.1 µM. 1% of 370,000 active. AID 652017; in the data active = activation above about 7.8%;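 note: 0% = vehicle wells and 100% = reference activator wells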
MITF TRPM1 HTS: increases MITF-driven TRPM1 promoter luciferase signal. AID 588334. activation, % at 12.5 µM. 0.75% of 300,000 active. SK-MEL-5 TRPM1-promoter luciferase, 24 h; % of positive control, neutral wells = 0;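 active = mean activation of at least 80% with every replicate also reaching 80%; inconclusive = mean reaches 80% but some replicate falls short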;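 note: 0% = neutral control wells and 100% = parthenolide positive control wells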
* hit, by the source's call; ? = inconclusive; · = no result shown. Rows were chosen to be rich in hits. Some 4.3% of all compounds tested hit in one or more screens of this group.

SMILES	HSF-1 act	esBAF inh	Wnt act	HSF1 inhib	SMARCA2 activ	MITF TRPM1 HTS
CN1[C@@H]2c3ccc(C4=CCCCC4)c(=O)n3C[C@H]1[C@H](CO)[C@H]2C(=O)NCc1cccc(F)c1	·	2.9	·	·	·	·
CC(C)(C)NC(=O)C(=O)N/N=C/c1cccs1	7.5	45.6*	21.8	6.9	1.7	·
COc1ccc2cc(C(=O)c3ccccc3)c(=O)oc2c1	27.5	65.7*	·	13.3	2.7	65.7
C[C@H](CO)N1C[C@H](C)[C@H](CN(C)C(=O)Nc2cccc3ccccc23)Oc2ncc(C#Cc3ccc(C(F)(F)F)cc3)cc2C1=O	·	3.3	·	·	·	·
CCOC(=O)N/N=C\c1ccc(C)s1	-81.0	·	7.9	-78.8*	2.1	3.4
O=C(CNC(=O)c1ccco1)N/N=C/c1ccccc1[N+](=O)[O-]	3.5	·	2.4	3.7	3.3	-6.8
CC(=O)c1cnc2c(-c3ccc(Cl)cc3)cnn2c1C	·	75.2*	·	·	-4.3	72.6
CC(=O)c1cccc(NC(=O)c2ccc3c(c2)CCCC3)c1	18.2	14.8	23.7	-2.6	4.7	113.0*
COC(=O)CSc1nc2ccccc2c(=O)n1C	4.2	-0.6	41.7*	-0.2	2.7	2.6
COc1ccccc1-c1ccc2c(c1)O[C@@H](CN(C)Cc1ccc3c(c1)OCO3)[C@@H](C)CN([C@H](C)CO)S2(=O)=O	·	-6.7	·	·	·	·
COC(C(=O)N/N=C(\C)CC(=O)Nc1ccc(N(C)C)cc1)c1ccccc1 (stereo not given)	-4.4	·	0.9	-2.1	-2.4	-9.2
CC(C)NC(=O)Nc1ccc2c(c1)C(=O)N([C@H](C)CO)C[C@H](C)[C@H](CN(C)C(=O)c1ccccc1)OCCCC[C@@H](C)O2	·	-3.4	·	·	·	·
O=C(NNC(=S)Nc1ccccc1)c1ccc(O)cc1	57.3*	77.8*	56.7*	33.2	5.8	?
Nn1c(COc2cccc(Cl)c2)nc2ccccc2c1=O	22.1	44.5*	·	6.1	1.8	52.2
O=C1N=C(N2CCCCC2)S/C1=C\c1ccc(Br)cc1	37.9	31.3	-0.4	15.5	2.6	·
O=C(NCC[C@@H]1CC[C@@H](NS(=O)(=O)Cc2ccccc2)[C@H](CO)O1)C1CCOCC1	·	-3.7	·	·	·	·
O=S(=O)(Nc1cccc(-c2ccc(N3CCCCCC3)nn2)c1)c1ccccc1F	-19.1	·	25.7	-14.5	4.0	71.7
CC(=O)OCCCNc1cc(Sc2nc3ccccc3s2)c2nonc2c1[N+](=O)[O-]	-77.0	0.9	·	-79.2*	·	-24.7
COc1ccc(/C(C#N)=C/c2ccccn2)cc1	67.6*	32.3	33.2*	27.4	5.2	79.4
O=C(c1ccc(OC2CCN(CCc3ccccc3)CC2)cc1)N1CCCC(O)C1 (stereo not given)	7.3	-3.8	0.0	-0.9	-1.3	5.8
COc1ccc(N/N=C(\C#N)C(=N)N2CCOCC2)cc1	-16.8	·	2.7	-13.2	-1.9	17.3
Cc1cc2sc(NC(=O)c3ccco3)nc2cc1Cl	66.1*	8.9	30.4*	37.2	4.8	·
CC1=C(C(=O)N(C)C)CC(CC(=O)NC2CCCC2)C(=O)N1CCC1=CCCCC1 (stereo not given)	·	48.8*	7.5	·	-2.3	·
Cc1ccccc1NC(=O)c1ccc2ccccc2c1	18.0	44.8*	2.6	8.2	3.4	72.8
CCCc1ccc2oc(C(=O)NCCN3CCCC(C(N)=O)C3)c(C)c2c1 (stereo not given)	-8.6	-1.9	-1.8	4.5	-0.3	8.4
SMILES	HSF-1 act	esBAF inh	Wnt act	HSF1 inhib	SMARCA2 activ	MITF TRPM1 HTS
O=C(CN1CC(=O)Oc2ccccc21)OCC(=O)c1ccccc1	?	7.8	·	38.3	-1.6	-13.7
Cc1noc(C(=O)Nc2cccc(Cl)c2)c1Cl	39.2	55.8*	4.3	18.2	1.9	57.3
COc1ccccc1C(=O)Nc1ccc(C(=O)O)cc1	11.1	-7.5	·	1.8	-1.4	·
CCCNC(=O)Nc1ccc2c(c1)OC[C@@H](C)N(C(=O)C1CCCC1)C[C@@H](C)[C@H](OC)CN(C)C2=O	·	-0.6	·	·	·	·
Nc1[nH]ncc1N=Nc1ccc(Cl)cc1	25.9	47.3*	·	10.1	4.9	63.8
COc1ccccc1OCC(=O)Nc1nc(C)c(C)s1	?	29.7	35.5*	28.4	5.3	85.3*
O=c1cnn(-c2ccc(Cl)cc2Cl)c(-c2ccccc2)c1	7.1	48.7*	·	6.6	-1.4	-2.3
CCc1ccc(N2Cc3ccccc3C2)cc1	17.8	·	2.4	11.5	5.5	85.5*
